In ChEMBL document CHEMBL4513137, “CO-ADD screening of University of Manchester (UK) compounds”:
Potency and affinity values are given separately.

Test system: Staphylococcus aureus
Conditions: Concentration 32 ug.mL-1; ASSAY_TEST Inhibition of Bacterial Growth; detection method Absorption (OD600); MEDIA CAMHB; plate type 384well; NBS; CORNING #3640; time 18 hr

Point of comparison: `Cc1cc(C)c(Nc2ccccc2-c2ccc([N+](=O)[O-])cc2)c(C)c1`, Inhibition -5.17%. Against it:
- Cc1ccccc1Nc1ccccc1-c1ccc([N+](=O)[O-])cc1 — higher, 21.4%
- COc1cccc(Nc2ccccc2)c1-c1c(Cl)cc(Br)cc1Cl — higher, 19.63%
- O=[N+]([O-])c1ccc(-c2c(Nc3ccccc3)cccc2-c2ccccc2)cc1 — higher, 23.01%
- COc1cc([N+](=O)[O-])ccc1-c1ccccc1Nc1ccccc1 — higher, 23.48%
- Cc1cccc(C)c1Nc1ccccc1-c1ccccc1[N+](=O)[O-] — higher, 57.09%
- O=[N+]([O-])c1ccc(-c2c(Nc3ccccc3)ccc3ccccc23)cc1 — higher, 8.24%
- COc1cccc(Nc2ccccc2)c1-c1ccc([N+](=O)[O-])cc1 — higher, 23.81%
- c1ccc(Nc2ccccc2-c2ncccn2)cc1 — higher, 6.34%
- O=[N+]([O-])c1ccc(-c2ccccc2Nc2ccccc2)cc1 — lower, -5.74%
- O=[N+]([O-])c1ccc(-c2ccccc2Nc2ccccc2Br)cc1 — higher, 15.02%
- COc1cc([N+](=O)[O-])ccc1-c1c(Nc2ccccc2)cccc1OC — higher, 27.31%
- CC(=O)c1ccc(-c2ccccc2Nc2ccccc2)cc1 — higher, 12.03%
- O=[N+]([O-])c1ccc2c3ccccc3n(-c3ccccc3)c2c1 — higher, 11.65%
- CC[C@@H](Nc1ccccc1-c1c(Cl)cc(Br)cc1Cl)c1ccccc1 — higher, 29.88%
- CN(c1ccccc1)c1ccccc1-c1ccc([N+](=O)[O-])cc1 — higher, 9.33%
- Clc1cc(Br)cc(Cl)c1-c1ccccc1Nc1ccccc1 — higher, 22.27%
